Test results from PubChem BioAssay AID1159614 (National Center for Advancing Translational Sciences (NCATS), 2016).
The whole screen tested about 45,000 compounds, of which about 65 (0.1%) were called active. Calls follow the shape of the dose curve; as a rule, active = well fitted activation curve with a large enough effect; inconclusive = small, poorly fitted or top-dose-only effect; inactive = no such curve, though single readings can be large or run the other way. Many of the other results were omitted from the sample, so actives are more common in it than they were.

molecular target: Galactocerebrosidase (Homo sapiens) (UniProt P54803); assay: A Novel Cell-Based Assay to Identify Small Molecules for B -Galactocerebrosidase; details: 145M-Twi-hGALC-G270D cells (Twitcher mouse brain line with human GALC G270D), HMU-beta-Gal fluorescence, 48 h; series mostly up to 57.5 µM; also: nearly all actives have a fitted effect of over 65% in size
Source text: Lysosomal storage diseases (LSDs) are caused by genetic mutations in genes encoding proteins important for normal lysosomal function. Globoid cell leukodystrophy (GLD), mostly known as Krabbe disease, is a prototype of the neurological LSDs caused by deficiency of beta-galactocerebrosidase (GALC). In brain specimens of GLD patients, psychosine levels are substantially elevated. At elevated concentrations, psychosine becomes cytotoxic to neuronal cells, particularly to oligodendrocytes (OLG), neural cells responsible for myelin formation. Therefore, the biochemical disturbances in GLD are manifested by different degrees of brain demyelination resulting in a broad spectrum of neurological manifestations. Most of the FDA-approved therapies are based on enzyme replacement therapeutic (ERT) agents, which treat non-neurological symptoms of Gaucher disease, Fabry disease, few mucopolysaccharidoses and Pompe disease. Unfortunately, in GLD, a primarily neurological LSD, ERT agents, as large molecular weight molecules unable to cross the blood-brain barrier, which makes this an inefficacious therapeutic approach. In GLD, increasing the residual GALC activity just above the critical threshold (~10% of wild type enzymatic activity), the cytotoxic levels of psychosine will be reduced, avoiding the OLGs apoptosis and the subsequent demyelination process. This will translate in disease stabilization and amelioration of GLD patient symptoms.
A cell-based assay in 1,536-well plate format was developed to implement a quantitative high-throughput screening (qHTS) assay using GLD-disease relevant cells to identify small molecules that produce enhancements of the residual enzymatic activity levels of mutants GALC found and prevalent in GLD patients. Compounds that are active may therefore have some therapeutic application for GLD. After the treatment of live cells for a determined period, using a fluorescent GALC specific substrate, the mutant residual GALC activity is measured. This cell-based qTHS assay was used to screen part of the MLPCN library for small molecule able to increase the mutant GALC enzymatic activity. In this assay, increased fluorescent signal corresponds to enhanced levels of mutant GALC residual enzymatic activity. Activation is the desired outcome for this assay.
NIH Chemical Genomics Center [NCGC]
NIH Molecular Libraries Probe Centers Network [MLPCN]
Assay Submitter (PI): Gustavo Maegawa MD,PhD, University of Florida, Gainesville, FL
2)#Two cell lines were established for the assay: 145M-Twi-hGALC-G270D (brain-derived Twitcher cell line stably expressing human GALC-G270D) and 145M-Twi-hGALC-WT (same 145M-Twi stably expressing human GALC wild type). The Twitcher is the murine C57B/6 model for GLD with naturally occurring homozygous nonsense GALC mutation. The 145M-Twi cell line was established at Maegawa lab (Ribbens J et al 2014).
a.#Media: DMEM/F12 (1:1) with 10% fetal bovine-serum (FBS) with penicillin/streptomycin (PS-1X - 100 I.U./mL of penicillin+100 ug/mL of streptomycin).
b.#The 6-Hexadecanoylamino-4-methylumbelliferyl-b-D-galactoside (HMU-B-gal) substrate was prepared as per Wiederschain et al 1992. Using 20-mL borosilicate tubes, 2.20 mg of HMU-b-Gal was added in each tube to prepare substrate-film with a final air-nitrogen stream evaporation to remove all diluent solvents.
c.#The HMUb-Gal substrate buffer consists of 0.2 M Na2HPO4 (sodium phosphate dibasic)/ 0.1 M Citric Acid with the pH adjusted to 5.2 using HCl. Sodium Azide at 0.02% and Sodium Taurocholate (NaTC) at 1 mg/mL were added to this substrate buffer.
d.#The HMU-b-Gal stopping buffer consist of 0.5 M NaHCO3 (sodium bicarbonate) /0.5 M Na2CO3 (sodium carbonate). […] Triton X-100 at 0.25% was added.
4)#Preparation of HMU-b-Gal substrate tubes
Adding 18.6 mL of the HMUb-Gal substrate buffer to each 20-mL tube (2.20 mg of HMU-b-Gal) will reach a concentration of 0.2 mM. Vortex well the tube until the solution is fully homogenized (clear cloudy solution). […]

Sequence of Galactocerebrosidase (Homo sapiens) (P54803 whole entry G286D): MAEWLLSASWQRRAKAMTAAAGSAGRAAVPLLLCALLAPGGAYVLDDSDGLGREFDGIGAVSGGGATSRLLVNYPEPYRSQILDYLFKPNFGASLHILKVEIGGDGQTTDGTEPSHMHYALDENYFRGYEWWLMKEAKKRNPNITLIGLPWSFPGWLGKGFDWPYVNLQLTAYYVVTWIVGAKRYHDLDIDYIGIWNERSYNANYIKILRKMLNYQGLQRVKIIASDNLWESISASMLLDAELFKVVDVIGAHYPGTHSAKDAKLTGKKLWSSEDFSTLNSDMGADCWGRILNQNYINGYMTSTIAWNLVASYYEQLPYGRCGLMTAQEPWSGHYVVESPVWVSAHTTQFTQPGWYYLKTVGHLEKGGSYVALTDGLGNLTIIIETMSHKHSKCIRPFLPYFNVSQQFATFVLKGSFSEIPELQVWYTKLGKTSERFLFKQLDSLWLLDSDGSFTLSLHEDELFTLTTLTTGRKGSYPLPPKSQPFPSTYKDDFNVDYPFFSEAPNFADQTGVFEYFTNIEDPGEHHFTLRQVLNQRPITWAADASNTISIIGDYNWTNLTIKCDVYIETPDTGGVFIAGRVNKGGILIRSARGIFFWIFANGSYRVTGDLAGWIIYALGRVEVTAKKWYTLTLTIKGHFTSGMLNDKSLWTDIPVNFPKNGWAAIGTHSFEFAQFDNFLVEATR

Potency, inactive:
Cc1cccc(CC(=O)N2CC(=O)Nc3ccc(F)cc3C2c2ccccc2)c1 (configuration not stated)
Cc1cccc(NC(=O)c2nnn(CC(=O)Nc3ccc(C(C)C)cc3)c2N)c1C
Cc1cc(C)cc(OCC(=O)Nc2nc(-c3ccc(F)cc3)ns2)c1
Cc1cccc(NC(=O)Cn2c(C(F)(F)F)nc3ccccc32)c1C
COc1cccc(-c2cc(C(=O)Nc3ccc(C)cc3)[nH]n2)c1
CCc1cc2c(cc3c(=O)n(CC(=O)NCCc4ccc(OC)c(OC)c4)ncn32)s1
Cc1ccccc1OCC(=O)Nc1c(C(=O)Nc2ccccc2F)oc2ccccc12
CCOc1cc(C(=O)Nc2nnc3n2CCS3)cc(OCC)c1OCC
COc1cccc2c1cc1c(=O)n(CC(=O)N3CCN(c4cccc(Cl)c4)CC3)nc(C)n12
CCCn1c2ccccc2c2cnn(CC(=O)N(C)c3ccccc3CC)c(=O)c21
CCN(C(=O)c1sc2cc(OC)ccc2c1Cl)c1ccccc1
CCOC(=O)c1nnn(CC(=O)NC(=O)Nc2ccccc2F)c1C(=O)OCC
Cn1c(=O)c2c(nc(Oc3ccc(C#N)cc3)n2Cc2ccc(Cl)cc2Cl)n(C)c1=O
COc1cc(CN(CC2CCCO2)C(=O)c2ccccc2F)cc(OC)c1OC (configuration not stated)
Cc1cccn2c(=O)c(C(=O)NC(C)c3ccccc3)cnc12 (configuration not stated)
Cc1ccc(S(=O)(=O)NC2(C(F)(F)F)NC(=O)N(CCc3ccccc3)C2=O)cc1 (configuration not stated)
COc1ccc(CC(=O)Nc2nnc3n2CCS3)cc1OC
COc1cccc(C2C(C(=O)Nc3ccc(C)cc3C)=C(C)Nc3c(C(=O)Nc4ccccc4)cnn32)c1 (configuration not stated)
Cc1ccc(-c2nc3ccccn3c2Nc2c(C)cccc2C)o1
Brc1ccc2c(c1)NC(c1cccnc1)=NC(c1ccccc1)=N2
COC(=O)c1ccc(NC(=O)CCc2c(C)nc3c(c(C)nn3-c3ccc(C)cc3)c2C)cc1
O=C(Nc1ccccc1Cl)N1CCC(CN2CCCC2)CC1
COc1cc(Cl)c(NC(=O)C(NS(=O)(=O)c2cccs2)C(C)C)c(OC)c1 (configuration not stated)
O=C(NC1CC(=O)N(c2ccc(F)cc2)C1)c1ccc(S(=O)(=O)N2CCCC2)cc1 (configuration not stated)
CCc1cc2c(cc3c(=O)n(CC(=O)N4CCN(c5cc(Cl)ccc5C)CC4)nc(CC)n32)s1
Cc1cccc(Cn2c(SCc3ccc(C(=O)N4CCC(C)CC4)cc3)nc3ccncc32)c1
COc1ccc2cc(CNc3ccc(OC)c(OC)c3)c(=O)n(CC(=O)Nc3ccccc3F)c2c1
